Source: PubChem BioAssay AID624330 (Southern Research Specialized Biocontainment Screening …, 2012)
In all, about 340,000 compounds went through this assay and about 2,100 (0.62%) were called active.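 The calls were made as follows: active = first-screen hits whose inhibition reached a set limit at any dose in the follow-up dose series; inconclusive = inhibition above the set first-screen limit but never retested; inactive = the rest.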 Only a sample is shown. Potency and affinity values are given separately.

Molecular target: Rac GTPase-activating protein 1 (Homo sapiens) (UniProt Q9H0H5)
Sequence (Q9H0H5 whole entry, looked up): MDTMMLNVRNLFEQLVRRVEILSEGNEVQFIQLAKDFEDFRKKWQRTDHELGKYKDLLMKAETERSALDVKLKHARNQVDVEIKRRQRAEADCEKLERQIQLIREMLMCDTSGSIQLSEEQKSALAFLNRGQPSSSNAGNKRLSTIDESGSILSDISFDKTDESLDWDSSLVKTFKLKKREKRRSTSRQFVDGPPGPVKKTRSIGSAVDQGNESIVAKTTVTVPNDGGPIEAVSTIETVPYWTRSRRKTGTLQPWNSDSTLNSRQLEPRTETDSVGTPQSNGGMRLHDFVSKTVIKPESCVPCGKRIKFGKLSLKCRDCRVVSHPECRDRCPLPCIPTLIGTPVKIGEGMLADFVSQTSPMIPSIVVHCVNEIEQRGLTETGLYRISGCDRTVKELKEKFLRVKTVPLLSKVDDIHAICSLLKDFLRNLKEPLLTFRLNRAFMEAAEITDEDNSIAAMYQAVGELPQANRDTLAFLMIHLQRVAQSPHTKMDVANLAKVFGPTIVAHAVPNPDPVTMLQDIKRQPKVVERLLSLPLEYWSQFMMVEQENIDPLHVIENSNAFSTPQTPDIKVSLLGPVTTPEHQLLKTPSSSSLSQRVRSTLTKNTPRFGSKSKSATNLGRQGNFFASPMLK
Assay: MgcRacGAP GTPase-activating activity inhibitors, confirmation, biochemical, ADP Hunter fluorescence, primary and confirmatory (AID 624330);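 also: fluorescence reports GDP produced by GAP-driven GTP hydrolysis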
Conditions: MgcRacGAP-stimulated Rac1 GTP hydrolysis, at 30 µM, hits give high values, GST-tagged Rac1 F28L mutant substrate

inhibition, inactive:
N#Cc1ccsc1NC(=O)CCN1C(=O)C2CCCCC2C1=O (stereo not drawn) -1.49%
C/C(=N\NC(=O)c1c(Cl)cnn1C)c1cccc(NC(=O)c2ccc(C)cc2)c1 2.57%
COC(=O)/C(=C\c1ccc([N+](=O)[O-])cc1)NC(=O)c1ccccc1 -0.53%
CCO[C@@H]1OC(C(=O)NC2CC2)=C[C@H](c2ccccc2)[C@H]1CCCO 2.47%
COC1=C(N)C(=O)c2nc(C)ccc2C1=O -3.53%
COC1=C(Br)C(=O)c2ncccc2C1=O -0.95%
COc1ccc(CN(CC(=O)NCc2ccco2)C(=O)CNS(=O)(=O)c2ccc(C)cc2)cc1 -1.32%
COc1ccc(CCCN2CCC(CN3CCNC(=O)C3=O)CC2)cc1OC 15.8%
COc1ccc(/C=N/N2CCN(c3ccc(Cl)cc3)CC2)cc1O 13.4%
C[C@H](NC(=O)c1ccc(Cl)cc1)C(=O)NNC(=O)c1cccs1 4.07%
O=C(O)/C(=C\c1ccc(Cl)c([N+](=O)[O-])c1)c1ccc(S(=O)(=O)N2CCCCC2)s1 9.75%
COc1cc(/C=C/C(=O)OCC(=O)c2c(N)n(C)c(=O)n(C)c2=O)ccc1O 17%
COc1ccc(/C=C/C(=O)OCC(=O)c2ccc[nH]2)cc1 2.04%
COc1cc(/C=C/C(=O)OCC(=O)c2ccc[nH]2)cc(OC)c1OC 1.61%
O=C(/C=C/c1ccco1)OCC(=O)c1ccc(OC(F)F)cc1 7.34%
Cn1c(NN)nc2sc3c(c2c1=O)CC(C)(C)OC3 -17.1%
O=S(=O)(Nc1ccc(N2CCOCC2)cc1)c1ccc(F)cc1 6.7%
CSCC[C@H](NS(=O)(=O)c1ccc(C)cc1)C(=O)N1CCC(C(=O)N[C@@H](C)C(=O)O)CC1 -1.38%
O=C(CN1CCN(c2cccc(C(F)(F)F)c2)CC1)N(C1CC1)C1CCS(=O)(=O)C1 (stereo not drawn) -5.48%
O=C(CN1CCN(c2ccc(F)cc2)CC1)N(C1CCCC1)C1CCS(=O)(=O)C1 (stereo not drawn) 3.6%
CCOC(=O)c1c(C)[nH]c(C(=O)OCC(=O)Nc2cc(C)c(Cl)cc2OC)c1C 10.4%
Cc1ccc(NC(=O)N2CCCC2C(=O)NCc2ccc3c(c2)OCO3)cc1 (stereo not drawn) 2.95%
CC(C)Nc1nc(Oc2ccc(=O)n(-c3ccccc3)n2)nc(N(C)C)n1 12%
COc1cccc(N2CCN(C(=S)Nc3ccc(C)cc3C)CC2)c1 12.4%
O=C(Nc1ccc(F)cc1)c1cncs1 9.26%
C=CC[n+]1ccc(/C=C2\C=Cc3cc(C)ccc3N2CC)c2ccccc21 17%
CC[n+]1c(/C=C2\C=C(C)CC(C)(C)C2)sc2ccccc21 31.8%
CCc1cc2c(SCC(=O)NC3CCCC3)ncnc2s1 6.67%
COc1cccc(NC(=O)[C@@H]2CCC(=O)N2C2OC(=O)c3ccccc32)c1 (stereo partly drawn) -0.84%
CC(=O)Nc1ccc(NC(=O)Cn2cnc(S(=O)(=O)N3CCOCC3)c2)cc1 -16.8%
Cc1ccc(CNC(=O)CSCc2ccccc2)cc1 10.2%
Cc1ccc(CCNC(=O)CSCc2ccc(F)cc2)cc1 8.48%
Cc1ccc(CSCCNC(=O)CSCc2ccc([N+](=O)[O-])cc2)cc1 6.03%
Cc1ccc(CSCC(=O)NCCc2ccccc2)cc1 -4.12%
CC1=C(C#N)C(c2ccc(O)cc2)C(C#N)=C(C)N1 11.8%
CCOc1ccc(NC(=O)CN2CCN(CC(=O)Nc3ccc(C(=O)OC)cc3)CC2)cc1 6.74%
C/C(=N\NC(=O)Cn1nc(C)c([N+](=O)[O-])c1C)c1ccc(Cl)s1 5.29%
COC(=O)c1scc2c(=O)cc(C(F)(F)F)[nH]c12 6.18%
Cc1cc(OCC(=O)N(C(C)C)C(C)C)cc(C)c1Br 7.37%
COc1ccccc1N1CCN(/N=C(\C)c2ccccc2O)CC1 9.26%
COc1ccc(/C=N/N2CCOCC2)cc1O 6.98%
COc1ccc(/C=N/N2CCN(c3ccccc3OC)CC2)cc1Br 5.46%
COc1cc(/C=N/N2CCN(Cc3ccc(C)cc3)CC2)cc(OC)c1O 25.8%
COc1ccc(/C=N/N2CCN(C)CC2)cc1OC 4.11%
CC(=O)Oc1ccc(/C(C)=N/N2CCN(Cc3ccc(C)cc3)CC2)cc1 -1.21%
COc1ccc(/C=N/N2CCN(c3ccccc3OC)CC2)cc1OC 1.46%
COc1ccccc1N1CCN(/N=C(\C)c2ccc(O)cc2)CC1 8.49%
COc1ccc(-c2cc([C@H]3[C@H]4C=CC[C@@H](C)[C@@H]4C(=O)N3Cc3ccccc3)ccc2F)cc1 4.49%
CCC(C)N(C(=O)COC(=O)c1ccc(=O)n(Cc2ccccc2)n1)C1CCS(=O)(=O)C1 (stereo not drawn) 2.85%
CSc1nc(C(=O)N2CCc3c([nH]c4ccccc34)C2c2ccccn2)cs1 (stereo not drawn) 3.69%
CCCCNC(=O)Cn1c(=O)c2c(ncn2CCC(C)C)n(Cc2ccccc2)c1=O 6.76%
CCOC(=O)/C=C1\SCC(=O)N1CC(=O)NC(c1ccccc1)c1ccccc1 5.26%
CN(CC(=O)Nc1cccc(F)c1)C(=O)CSc1ccccc1 1.63%
COc1ccccc1N1CCN(/N=C/c2cc(OC)c(OC)c(OC)c2)CC1 -2.37%
COc1ccccc1N1CCN(/N=C/c2cccc(O)c2)CC1 10.5%
COc1ccccc1N1CCN(/N=C\c2ccccc2)CC1 -17.8%
COc1ccccc1N1CCN(/N=C/c2cccc(OC)c2O)CC1 -28.4%
CC1CCCCC1NC(=O)CSc1nnc(CC(=O)Nc2ccccc2F)n1C (stereo not drawn) 5.96%
O=C(C[C@@H]1C/C=C/CC[C@@H](Cc2ccc(F)cc2)C(=O)OCCNC1=O)N[C@H](CO)Cc1ccccc1 3.03%
COCC1CCN(Cc2cn(C)nc2-c2cccc(Cl)c2)C1 (stereo not drawn) 1.3%
O=C(CCc1nnc2ccc(NCc3ccc(F)cc3)nn12)NC1CCCC1 12.4%
CC(C)C(=O)N(Cc1ccc2c(c1)OCO2)Cc1ccccn1 7.22%
c1ccc(CNCc2ccc3c(c2)OCO3)nc1 4.13%
O=C(CN1CCCc2ccccc21)Nc1cccc(S(=O)(=O)N2CCCC2)c1 9.73%
CNCc1c(C)nn(-c2ccccc2)c1C 8.94%
CCn1ccnc1CN(C)Cc1nc(-c2ccccc2)no1 -3.37%
C/C(=N\NC(=O)CSCc1ccccc1Cl)c1cccc(NC(=O)c2ccccc2)c1 4.95%
CC(=O)Nc1ccc(NC(=O)CSCc2ccccc2Cl)cc1 10.3%
Cc1ccccc1Nc1nc(N)nc(COC(=O)c2ccc3c(c2)OCCO3)n1 12.6%
O=C(Nc1ccccc1C(=O)Nc1ccc(F)cc1)c1ccco1 6.4%
CCOc1ccc(S(=O)(=O)N2CCN(C(=O)c3ccc(C)c(S(=O)(=O)N4CCOCC4)c3)CC2)cc1 5.86%
COc1ccc(C(=O)N2CCN(Cc3cc(OC)c(O)c(OC)c3)CC2)cc1OC 18.5%
COc1ccc(C(=O)N2CCN(C(=O)CC(C)C)CC2)cc1OC -1.21%
COc1cc(OC)c(OC)cc1CN1CCN(C(=O)CC(C)C)CC1 12.8%
COc1ccc(CN2CCN(C(=O)CC(C)C)CC2)cc1Br 26.2%
COc1ccc(CN2CCN(C(=O)CC(C)C)CC2)cc1 26.1%
CCOc1cc(CN2CCCCCC2)ccc1OC 25.5%
C=CCN1C(=O)c2ccc(C(=O)N(C)CC(=O)Nc3ccccc3Cl)cc2C1=O -7.53%
CCOC(=O)c1ccc(NC(=O)c2nc[nH]c2C(=O)NCCCNC(=O)c2[nH]cnc2C(=O)Nc2ccc(C(=O)OCC)cc2)cc1 -0.79%
COc1ccc(N=Cc2c(O)c3ccccc3oc2=O)cc1 10.7%
COC(=O)c1ccccc1NC(=S)NC(=O)COc1ccccc1Cl 2.61%
CCOc1ccc(-n2c(-c3ccco3)n[nH]c2=S)cc1 15.8%
O=C(COC(=O)c1cccs1)NCCc1ccc(F)cc1 4.76%
CC1CC(C)(C)N(C(=O)CN2C(=O)c3ccccc3C2=O)c2ccccc21 (stereo not drawn) 2.35%
CC1CC(C)(C)N(C(=O)CN2C(=O)CCC2=O)c2ccccc21 (stereo not drawn) -0.11%
Cc1ccc2c(c1)C(C)CC(C)(C)N2C(=O)NC1CCCCC1 (stereo not drawn) 3.06%
CN1CCN(CC(=O)N2c3ccccc3C(C)(c3ccccc3)CC2(C)C)CC1 (stereo not drawn) 10.3%
CCN(CC)C(=O)[C@H]1C[C@H](CC(=O)NCCCN(C)C)C(=O)N2CCc3c([nH]c4ccc(Cl)cc34)[C@]12C 4.62%
O=C(NCc1ccccn1)C12CC3CC(CC(C3)C1)C2 3.08%
O=C(NCc1ccccn1)NC12CC3CC(CC(C3)C1)C2 1.18%
COc1cc(OC)c(OC)cc1/C=C1/C(=O)N=C(N)N1C 0.61%
CC(NC(=O)/C=C/c1ccco1)c1nc2ccccc2n1Cc1ccccc1F (stereo not drawn) -6.08%
O=c1c(-c2ccco2)[n+]([O-])c2ccccc2n1OCc1ccccc1 2.31%
